The values below come from PubChem BioAssay.

NADPH oxidase 5 (Homo sapiens), sequence (Q96PH1 whole entry, looked up): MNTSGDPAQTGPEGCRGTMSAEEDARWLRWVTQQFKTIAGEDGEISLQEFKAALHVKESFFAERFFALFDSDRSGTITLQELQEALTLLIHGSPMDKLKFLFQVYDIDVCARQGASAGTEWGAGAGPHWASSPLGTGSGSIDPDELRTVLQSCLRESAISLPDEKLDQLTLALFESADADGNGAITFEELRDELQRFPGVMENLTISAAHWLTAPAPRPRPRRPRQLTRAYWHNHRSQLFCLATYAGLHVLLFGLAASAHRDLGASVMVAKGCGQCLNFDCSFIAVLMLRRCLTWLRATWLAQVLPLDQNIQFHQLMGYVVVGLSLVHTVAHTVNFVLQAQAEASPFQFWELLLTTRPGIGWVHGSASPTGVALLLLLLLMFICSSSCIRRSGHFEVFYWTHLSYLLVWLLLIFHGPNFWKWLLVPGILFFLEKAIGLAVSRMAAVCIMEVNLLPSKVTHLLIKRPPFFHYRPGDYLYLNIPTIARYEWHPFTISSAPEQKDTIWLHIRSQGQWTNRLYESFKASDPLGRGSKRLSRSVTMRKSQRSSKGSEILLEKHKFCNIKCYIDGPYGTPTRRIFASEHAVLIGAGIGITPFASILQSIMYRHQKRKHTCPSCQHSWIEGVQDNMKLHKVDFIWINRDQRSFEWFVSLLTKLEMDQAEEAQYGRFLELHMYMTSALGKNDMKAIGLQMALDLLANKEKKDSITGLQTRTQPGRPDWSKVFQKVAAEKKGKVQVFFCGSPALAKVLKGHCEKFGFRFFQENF

This assay addresses NADPH oxidase 5 (Homo sapiens) (UniProt Q96PH1). The assay can be described thus: NOX5-dependent H2O2 signal modulators, primary screen, NOX inhibitor project, cell-based, HEK293-NOX5, Amplex Red fluorescence (AID 1161). As to conditions: HEK293-NOX5, ionomycin, 45 min, higher = more signal.
`COc1ccc(C#Cc2ccc3c(c2)[C@]2(C(=O)N3)[C@H](C(=O)N3CCN(c4ncccn4)CC3)[C@H]3C(=O)O[C@H](c4ccccc4)[C@H](c4ccccc4)N3[C@@H]2c2ccc(O)cc2)cc1` came in with a z-score of -0.146. To `CCCC[C@H]1C[C@@H]1[C@@H]1N(P(=O)(c2ccccc2)c2ccccc2)[C@](CO)(c2ccccc2)CC12CC2` belongs -2.29. The compound `O=C(N1CCCCC1)[C@]1(CCS(=O)(=O)c2ccccc2)N=C(c2ccc(OCCCO)cc2)O[C@@H]1c1ccccc1` had a z-score of -1.94. Compound `OCCCc1cc[n+](Cc2cccc(OC(F)(F)F)c2)cc1` registered a z-score of 0.384. As for `COc1ccc([Si](C)(C)[C@H]2[C@H](CC(=O)N3CCC[C@H]3CO)O[C@@]3(C(=O)N(Cc4cccc(N5CCC5=O)c4)c4ccccc43)[C@@H]2C)cc1`, the figure is 4.69. With `CCCNC(=O)[C@@]1(c2ccc([N+](=O)[O-])cc2)CC(=O)N(CC23CC4CC(CC(C4)C2)C3)[C@@H]1c1ccc(CO)cc1I`, the z-score stood at 2.21. To `CCCNC(=O)[C@@]1(C)c2ccccc2C(=O)N(Cc2cc(F)cc(C(F)(F)F)c2)[C@H]1c1ccc(CO)cc1` belongs -2.07; to `C=C[C@H](C)[C@H](OC(=O)Nc1ccc(OC)cc1)c1ccc(O)c2ccccc12`, -0.256. As to `O=c1cccc(-c2ccccc2)o1`, the z-score is -0.322.

For `CC1CC/C=C\[C@H]2OC34C=CCN(Cn5nnc6ccccc65)C(=O)[C@H]3N(CCCO)C(=O)[C@@H]4C2C(=O)O1` (some centres not stated), the z-score is 1.4. As for `COc1ccc(C#Cc2ccc3c(c2)[C@]2(C(=O)N3)[C@H](c3ccc(OCCO)cc3)N3[C@H](c4ccccc4)[C@H](c4ccccc4)OC(=O)[C@H]3[C@@H]2C(=O)Nc2nc3ccccc3s2)cc1`, the figure is 0.177; as for `C=C(C(=O)CC[C@H](OC(=O)c1cccnc1)c1ccccc1OCCO)C(C)C`, -2.03. In turn, `C=CC[C@@]1(C(=O)NCCN2CCOCC2)N=C(c2ccc(OCCCO)cc2)O[C@@H]1c1ccccc1CN=[N+]=[N-]` displayed a z-score of -0.701. To `C=CCOC(=O)[C@H]1[C@@H]2C(=O)O[C@@H](c3ccccc3)[C@@H](c3ccccc3)N2[C@@H](c2ccc(OCCOC(=O)[C@@H]3C[C@@H]4C(=O)NCC(=O)N4[C@@H]3c3ccc(O)cc3)cc2)[C@]12C(=O)Nc1ccc(I)cc12` belongs 1.61; to `CCOC(=O)C[C@H]1[C@H](OC(=O)c2ccc(C(=O)c3ccccc3)cc2)[C@@H](NC(=O)c2ccc3ccccc3n2)c2cc(OCCCO)ccc2N1C(=O)c1ccc2ccccc2n1`, 1.03; to `C=CCC(OC(C)=O)[C@@H]1[C@@H](N(Cc2ccc(-c3cccc(C(F)(F)F)c3)o2)C(=O)Cc2ccc(OC)cc2)c2cc(OCCCO)ccc2N1C(=O)Cc1ccc(OC)cc1` (some centres not stated), -1.89. To `C=CCC(OC(C)=O)[C@@H]1[C@@H](N(Cc2ccc(-c3ccccc3)cc2)C(=O)c2ccc(C)cc2)c2cc(OCCCO)ccc2N1C(=O)Cc1ccc(OC)cc1` (some centres not stated) belongs 2.57; to `C=C(COC)C(=O)CC[C@@H](OC(=O)c1ccccc1-c1ccccc1C(=O)O)c1ccc(CO)o1`, -3.07; to `CN(C)CCCC[C@@H]1NC(=O)[C@@H]2C[C@H](C(=O)NCCCCCN)[C@H](c3ccc(O)cc3)N2C1=O`, 0.701.

Regarding `CN(C)CCCN1C(=O)[C@@]2(c3ccc([N+](=O)[O-])cc3)CC(=O)N(C3CCCCC3)[C@@H]2c2ccc(CO)cc21`, the z-score was 0.56. To `O=C1C2C=CC(C(O)c3cccc4ccccc34)N(n3cnnc3)C2C(=O)N1Cc1ccccc1` (configuration not stated) belongs -0.879; to `COCCCNC(=O)[C@]1(Cc2ccccc2N=[N+]=[N-])N=C(c2ccc(OCCCO)cc2)O[C@@H]1c1ccccc1CN=[N+]=[N-]`, -0.209; to `C=C(COC)C(=O)CC[C@H](OC(=O)c1cccnc1)c1ccccc1OCCO`, -1.26. In the case of `CCOC(=O)N1C(c2ccc(OCCCO)cc2)=NC(C(=O)OC)N1C(=O)OCC` (configuration not stated), the z-score was 0.203. As for `C=CCOC(=O)[C@H]1[C@@H]2C(=O)O[C@@H](c3ccccc3)[C@@H](c3ccccc3)N2[C@@H](c2ccc(OCCOC(=O)[C@H]3C[C@H]4C(=O)N[C@@H](CCCC[N+](C)(C)C)C(=O)N4[C@H]3c3ccc(O)cc3)cc2)[C@]12C(=O)Nc1ccccc12`, the figure is 0.96; as for `CC(C)N1C(=O)c2ccccc2[C@](C)(C(=O)NCCCN(C)C)[C@@H]1c1ccc(CO)cc1`, 1.15; as for `C=CCC(OC(C)=O)[C@@H]1[C@@H](N(Cc2ccc(-c3ccccc3)cc2)C(=O)c2ccc(C)cc2)c2cc(OCCCO)ccc2N1C(=O)c1ccc2ccccc2n1` (some centres not stated), 1.92.
